Here are results for 19 molecules from PubChem BioAssay (EPA / NIEHS).

Some compounds were tested as several samples or in several runs, with calls that do not always agree. Activity calls are given as the source filed them. How the source made its calls: active means hit-call score of the fitted dose curve at least 0.9, where 1 is the maximum; inactive means score below 0.9.

A short description of one experiment: CEETOX_H295R_OHPREG: CeeTox H295R High-throughput Steroidogenesis Assay for OH-Pregnenolone (OHPREG) (AID 2283434). As to conditions: actives raise or lower the signal. The method in brief: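 Hormone levels in spent medium were measured by tandem mass spectrometry following liquid-liquid extraction. Cells (H295R) had been forskolin-stimulated (10 uM, 48 h) before a 48 h chemical exposure at 0.1% DMSO, with activity fitted in both directions against DMSO.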
As usually defined, the AC50 is the concentration giving half of the maximal activity seen. For `O=C(c1ccc(OCCN2CCCCC2)cc1)c1c(-c2ccc(O)cc2)sc2cc(O)ccc12`, the AC50 was 0.35 µM (active).

As to `C#C[C@]1(O)CC[C@H]2[C@@H]3CCc4cc(O)ccc4[C@H]3CC[C@@]21C`, the AC50 is 0.369 µM (active).

As to `CCCCCC(=O)O[C@]1(C(C)=O)CC[C@H]2[C@@H]3CCC4=CC(=O)CC[C@]4(C)[C@H]3CC[C@@]21C`, the AC50 was 11.4 µM (active).

In the case of `OCCCO`, the outcome was inactive.

For `c1coc(CNc2ncnc3nc[nH]c23)c1`, the outcome was inactive.

Regarding `CC(=O)C1=C(C)[C@@H]2C[C@@]3(C1)[C@H](C)CC[C@H]3C2(C)C`, the molecule was called inactive.

With `CC=CC(=O)C1=C(C)C=CCC1(C)C`, the molecule was called inactive.

For the molecule `CCCCCCCCCCCCN1CCOCC1`, the AC50 is 0.645 µM (active).

For `CC(=N[Si](C)(C)C)O[Si](C)(C)C`, the molecule was classed as inactive.

Take `c1ccc(OCCOc2ccccc2)cc1`: the outcome was inactive.

Take `O=C(OCc1ccccc1)c1ccccc1O`: the result was inactive.

For `COc1ccc2[nH]cc(CCNC(C)=O)c2c1`, the molecule was classed as inactive.

`CCCc1ccc(O)cc1`: the outcome was inactive.

For `OCC=Cc1ccccc1`, the outcome was inactive.

In the case of `CC/C(=C(\c1ccccc1)c1ccc(OCCN(C)C)cc1)c1ccccc1`, the AC50 is 0.311 µM (active) and the outcome was inactive.

As to `CC(=O)c1ccc2ccccc2c1`, the outcome was inactive.

Consider `C[C@]12CC[C@@H]3c4ccc(O)cc4CC[C@H]3[C@@H]1CC[C@@H]2O`, for which the AC50 is 1.57 µM (active).

Take `CC(C)(C)c1cccc(O)c1`: the call was inactive.

Another experiment in a line: CEETOX_H295R_OHPROG: CeeTox H295R High-throughput Steroidogenesis Assay for OH-Progesterone (OHPROG) (AID 2283435).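 On AC50: human adrenal H295R cells primed 48 h with 10 µM forskolin; 17alpha-hydroxyprogesterone secreted into medium measured by HPLC-MS/MS.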 The conditions noted are these: actives raise or lower the signal. The method in brief: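 H295R, 10 uM forskolin prestim 48 h; cmpd in 0.1% DMSO 48 h; medium MTBE-extracted, HPLC-MS/MS for OH-progesterone; 7-pt std curve; bidirectional fit vs DMSO; MTT viability, chemicals diluted until viability >/=70%.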
Take `O=C(c1ccc(OCCN2CCCCC2)cc1)c1c(-c2ccc(O)cc2)sc2cc(O)ccc12`: the outcome was inactive.

Take `C#C[C@]1(O)CC[C@H]2[C@@H]3CCc4cc(O)ccc4[C@H]3CC[C@@]21C`: the molecule was called inactive.

In the case of `CCCCCC(=O)O[C@]1(C(C)=O)CC[C@H]2[C@@H]3CCC4=CC(=O)CC[C@]4(C)[C@H]3CC[C@@]21C`, the outcome was inactive.

For `OCCCO`, the molecule was called inactive.

Regarding `c1coc(CNc2ncnc3nc[nH]c23)c1`, the result was inactive.

As for `CC(=O)C1=C(C)[C@@H]2C[C@@]3(C1)[C@H](C)CC[C@H]3C2(C)C`, the result was inactive.

Take `CC=CC(=O)C1=C(C)C=CCC1(C)C`: the outcome was inactive.

Regarding `CCCCCCCCCCCCN1CCOCC1`, the AC50 was 1.86 µM (active).

With `CC(=N[Si](C)(C)C)O[Si](C)(C)C`, the molecule was called inactive.

With `c1ccc(OCCOc2ccccc2)cc1`, the AC50 was 36.9 µM (active).

`O=C(OCc1ccccc1)c1ccccc1O`: the AC50 was 50 µM (active).

As to `COc1ccc2[nH]cc(CCNC(C)=O)c2c1`, the AC50 is 3.07 µM (active).

Consider `CCCc1ccc(O)cc1`, for which the result was inactive.

In the case of `OCC=Cc1ccccc1`, the result was inactive.

As for `CC/C(=C(\c1ccccc1)c1ccc(OCCN(C)C)cc1)c1ccccc1`, the AC50 is 0.161 µM (active) and the molecule was called inactive.

On to `CC(=O)c1ccc2ccccc2c1`, for which the AC50 was 50 µM (active).

For `C[C@]12CC[C@@H]3c4ccc(O)cc4CC[C@H]3[C@@H]1CC[C@@H]2O`, the outcome was inactive.

For `CC(C)(C)c1cccc(O)c1`, the outcome was inactive.

The nature of another experiment: CEETOX_H295R_ANDR: CeeTox H295R High-throughput Steroidogenesis Assay for Androstenedione (ANDR) (AID 2283436).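 Further: human H295R adrenal cells exposed for 48 h with androstenedione measured in medium.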 As to conditions: actives raise or lower the signal. The method in brief:
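Read-out is androstenedione secreted into medium, measured by tandem mass spectrometry after liquid-liquid extraction. Cells were H295R, dosed for 48 h per modified OECD 456; activity fitted in both directions relative to DMSO.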
`OCCCO`: the molecule was classed as inactive.

Regarding `CC=CC(=O)C1=C(C)C=CCC1(C)C`, the molecule was called inactive.

In the case of `CC(=N[Si](C)(C)C)O[Si](C)(C)C`, the molecule was classed as inactive.

`CC(C)(C)c1cccc(O)c1`: the molecule was classed as inactive.

Another experiment can be described thus: CEETOX_H295R_CORTIC: CeeTox H295R High-throughput Steroidogenesis Assay for Corticosterone (CORTIC) (AID 2283437).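 Further: corticosterone secreted into medium quantified by mass spectrometry.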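 On AC50: human H295R adrenal cells prestimulated with forskolin before chemical exposure.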 The conditions noted are these: actives raise or lower the signal. The method in brief: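 Corticosterone secreted into medium is measured by reverse-phase HPLC with tandem MS following liquid-liquid extraction. Cells are forskolin-stimulated (10 uM, 48 h) before 48 h test exposure; activity fitted in both directions against DMSO.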
Turning to `O=C(c1ccc(OCCN2CCCCC2)cc1)c1c(-c2ccc(O)cc2)sc2cc(O)ccc12`, the molecule was classed as inactive.

As to `C#C[C@]1(O)CC[C@H]2[C@@H]3CCc4cc(O)ccc4[C@H]3CC[C@@]21C`, the AC50 is 0.142 µM (active).

For `CCCCCC(=O)O[C@]1(C(C)=O)CC[C@H]2[C@@H]3CCC4=CC(=O)CC[C@]4(C)[C@H]3CC[C@@]21C`, the molecule was called inactive.

For the molecule `OCCCO`, the molecule was called inactive.

As to `c1coc(CNc2ncnc3nc[nH]c23)c1`, the molecule was classed as inactive.

As to `CC=CC(=O)C1=C(C)C=CCC1(C)C`, the result was inactive.

As to `CCCCCCCCCCCCN1CCOCC1`, the outcome was inactive.

`CC(=N[Si](C)(C)C)O[Si](C)(C)C`: the result was inactive.

Regarding `c1ccc(OCCOc2ccccc2)cc1`, the call was inactive.

Regarding `O=C(OCc1ccccc1)c1ccccc1O`, the outcome was inactive.

With `COc1ccc2[nH]cc(CCNC(C)=O)c2c1`, the AC50 was 10.5 µM (active).

As to `CCCc1ccc(O)cc1`, the half-maximal activity concentration (AC50) is 36.4 µM (active).

Take `CC/C(=C(\c1ccccc1)c1ccc(OCCN(C)C)cc1)c1ccccc1`: the call was inactive.

Regarding `CC(=O)c1ccc2ccccc2c1`, the call was inactive.

`C[C@]12CC[C@@H]3c4ccc(O)cc4CC[C@H]3[C@@H]1CC[C@@H]2O`: the AC50 is 0.479 µM (active).

In the case of `O=c1cc(-c2ccc(O)cc2)oc2cc(O)cc(O)c12`, the molecule was classed as inactive.

Consider `CC(C)(C)c1cccc(O)c1`, for which the molecule was called inactive.

A further experiment in a line: CEETOX_H295R_CORTISOL: CeeTox H295R High-throughput Steroidogenesis Assay for Cortisol (AID 2283438).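 Further: cortisol secreted into medium quantified by LC-MS/MS.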 The conditions noted are these: actives raise or lower the signal. The method in brief: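 Forskolin 10 uM 48 h prestim → test cmpd in DMSO (0.1% final) 48 h → medium MTBE-extracted → LC-MS/MS cortisol vs 7-pt std curve. Gain/loss of signal fitted vs DMSO. MTT viability in same wells.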
For the molecule `O=C(c1ccc(OCCN2CCCCC2)cc1)c1c(-c2ccc(O)cc2)sc2cc(O)ccc12`, the result was inactive.

Turning to `C#C[C@]1(O)CC[C@H]2[C@@H]3CCc4cc(O)ccc4[C@H]3CC[C@@]21C`, the outcome was inactive.

As to `CCCCCC(=O)O[C@]1(C(C)=O)CC[C@H]2[C@@H]3CCC4=CC(=O)CC[C@]4(C)[C@H]3CC[C@@]21C`, the AC50 is 6.66 µM (active).

In the case of `OCCCO`, the result was inactive.

Consider `CC=CC(=O)C1=C(C)C=CCC1(C)C`, for which the molecule was classed as inactive.

Turning to `CCCCCCCCCCCCN1CCOCC1`, the outcome was inactive.

For the molecule `CC(=N[Si](C)(C)C)O[Si](C)(C)C`, the molecule was called inactive.

As for `c1ccc(OCCOc2ccccc2)cc1`, the molecule was called inactive.

On to `O=C(OCc1ccccc1)c1ccccc1O`, for which the call was inactive.

Regarding `COc1ccc2[nH]cc(CCNC(C)=O)c2c1`, the outcome was inactive.

Turning to `CCCc1ccc(O)cc1`, the outcome was inactive.

As for `CC/C(=C(\c1ccccc1)c1ccc(OCCN(C)C)cc1)c1ccccc1`, the outcome was inactive.

For `CC(=O)c1ccc2ccccc2c1`, the outcome was inactive.

For `C[C@]12CC[C@@H]3c4ccc(O)cc4CC[C@H]3[C@@H]1CC[C@@H]2O`, the concentration at half-maximal activity (AC50) was 2.63 µM (active).

For `O=c1cc(-c2ccc(O)cc2)oc2cc(O)cc(O)c12`, the molecule was called inactive.

As for `CC(C)(C)c1cccc(O)c1`, the call was inactive.
